Screen size: about 330,000 compounds; about 7,300 (2.2%) were called active. The list comes from a sample in which actives are over-represented; it also holds similar structures and randomly drawn compounds. Unmarked numbers belong to inactive results.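 How the source made its calls: active means inhibition of at least 40%; inactive means the rest.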
Assay: growth inhibitors of tim10-1 mutant yeast, primary screen, luminescence, uHTS (AID 463190);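 further: mutant grown at 25 °C; 0% = DMSO wells with yeast and 100% = wells holding no yeast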
Conditions: S. cerevisiae tim10-1 ts strain growth, BacTiter-Glo, 24 h; at 20 µM; active compounds read high

SMILES	inhibition
COc1ccc(N2C(=O)CC(Sc3n[nH]c(-c4ccc(C)cc4)n3)C2=O)cc1 (centres undefined)	54.7% (active)
COc1ccc(C2Nc3ccccc3C(=O)N2c2ccc(Cl)cc2)cc1Cn1cc([N+](=O)[O-])cn1 (centres undefined)	28%
CSC(=S)N/N=C/c1c[nH]c2ccccc12	54.2% (active)
Cc1ccc(NC(=O)CCOc2ccccc2)cc1S(=O)(=O)Nc1ccccc1Cl	43.7% (active)
Cc1[nH]c2ccccc2c1/C=C(/C#N)C(=O)NC(C)C	20.4%
COc1ccc(-c2nnc(SCC(=O)c3ccco3)n2-c2ccccc2)cc1	23.4%
CCN(CC(=O)Nc1ccccc1C(=O)NC1CC1)Cc1cccs1	17.5%
Cn1c(Cc2cccs2)nnc1SCC(=O)Nc1ccccc1	10.8%
CCOC(=O)c1nnn(-c2nonc2-n2cccc2)c1CN1CCOCC1	23.2%
O=S(=O)(/C=C/c1ccccc1)N1CCNCC1	7.28%
Nc1cccc(-c2cc(-c3ccccc3)nc(-c3cccc(N)c3)n2)c1	26.4%
COc1ccc(S(=O)(=O)c2c[nH]c(=S)[nH]c2=O)cc1Cl	-8.62%
CCN(CC)c1ccc(C(=O)NNC(=O)CCc2nc3ccccc3c(=O)[nH]2)cc1	10.1%
O=C(CSc1ccc(-c2ccc(Br)cc2)nn1)NCC1CCCO1 (centres undefined)	17.5%
N#Cc1c(-c2ccccc2)nc(SCc2ccc([N+](=O)[O-])cc2)[nH]c1=O	16.7%
CCC(C)(C)n1nnnc1C(c1cccs1)N1CCN(c2nc3ccccc3s2)CC1 (centres undefined)	36.1%
S=c1[nH]nc(-c2ccncc2)n1/N=C/c1ccccc1Cl	13.5%
COc1ccc(N2C(=O)CC(SC(C)C)C2=O)cc1 (centres undefined)	-8.61%
c1ccc2c(NCC3CCCO3)nc(-c3ccncc3)nc2c1 (centres undefined)	33.4%
CN(c1ccccc1)S(=O)(=O)c1ccc(NC(=O)COc2ccccc2)cc1	40.2% (active)
COC(=O)COc1ccc(C2NC(=O)NC(C)=C2C(=O)NCc2ccccc2)cc1OC (centres undefined)	1.06%
COc1ccc2ccn(C)c2c1	-6.1%

SMILES	inhibition
O=C(NCc1ccc2c(c1)OCO2)c1c(-c2ccsc2)sc2ccccc12	5.6%
Cc1nonc1C1CCCN1C(=O)c1cc(COc2cccc(C(F)(F)F)c2)on1 (centres undefined)	46.1% (active)
O=C(Nc1ccncc1)c1ccc(Cl)c([N+](=O)[O-])c1	-50.2%
CCOc1ccc(C2C(C#N)=C(N)N(N(C)C)C3=C2C(=O)CCC3)cc1 (centres undefined)	12.1%
O=[N+]([O-])c1ccc(S(=O)(=O)Nc2cccc(-c3ccc(N4CCCC4)nn3)c2)cc1	11.6%
O=S(=O)(c1ccc(Br)cc1)c1nc(-c2ccccc2)oc1N1CCOCC1	19.8%
CC(C)(C)n1c(=O)[nH]c2c(c1=O)CCC2	-3.65%
Cc1cccc(Nc2ccccc2C(=O)NCc2ccco2)c1C	29.9%
C/C(=N\Nc1ccc([N+](=O)[O-])cc1)c1ccc(-n2nncc2C(C)(C)C)cc1	-1.51%
COc1ccc(C2=NN(C(C)=O)C(c3ccccc3)C2)cc1 (centres undefined)	19.4%
COc1ccccc1CSc1ncc(-c2ccc([N+](=O)[O-])cc2)[nH]1	44.7% (active)
CCC1(CC)NC(=O)N(Cc2nc3ccccc3s2)C1=O	9.64%
CCOc1ccc(OCc2cccc(C(=O)N(CC)CC)c2)cc1	21.6%
CC1CCCCN1C(=S)NCc1ccccc1 (centres undefined)	-0.074%
CCOC(=O)C1(CCOc2ccccc2)CCN(Cc2cc(OC)cc(OC)c2)CC1	30.7%
CCOCCCNC(=O)c1ccc(CS(=O)(=O)c2cccc(C(F)(F)F)c2)o1	6.36%
O=C1N=C2SCCN2/C1=C\c1c(Cl)cccc1Cl	-18.2%
O=C(NCCCn1ccnc1)/C(=C\c1ccccc1F)NC(=O)c1ccccc1	-16.4%
COc1cc(C(=O)Nc2nccs2)cc(OC)c1OC	43.9% (active)
CCC1CCCCN1S(=O)(=O)Cc1ccccc1Cl (centres undefined)	25.3%
O=C(NC1(C(F)(F)F)NC(=O)N(C2CCCCC2)C1=O)c1ccco1 (centres undefined)	9.83%
CC1=NN(C(N)=S)C(=O)C1N=Nc1cc(Cl)ccc1Cl (centres undefined)	38.6%

SMILES	inhibition
Cc1ccc2c(N)c(C(=O)c3ccccc3)sc2n1	41.9% (active)
CNC(=O)C1CC(=O)N(Cc2ccc3c(c2)OCO3)C(=Nc2ccc(F)cc2)S1 (centres undefined)	-3.7%
CC(=NNC(=O)c1ccc2nc[nH]c2c1)c1ccc(Br)cc1	9.94%
O=C(Nc1cccc(F)c1)NC1CCCc2ccccc21 (centres undefined)	30.5%
O=C(NCc1ccccc1Cl)c1csc2c1CCCCC2	12.3%
FC(F)(F)Oc1ccc(NC(=S)NCc2ccccc2)cc1	41.8% (active)
COc1cc(/C=N/n2c(C)n[nH]c2=S)ccc1OCc1ccccc1	34.8%
COc1ccc(C2(CNC(=O)C(c3ccccc3)c3ccccc3)CCOCC2)cc1OC	15.2%
CCOC(=O)C/C(C)=N\Nc1ccc([N+](=O)[O-])cc1[N+](=O)[O-]	44.5% (active)
O=[N+]([O-])c1ccc2c(c1)Nc1nc3ccccc3nc1N2	60.5% (active)
CCOc1ccc(NS(=O)(=O)c2cc(C)c(C)cc2C)cc1	1.28%
COc1ccc(NC(=S)N2N=CCC2c2ccccc2)cc1 (centres undefined)	40.3% (active)
Cn1cc(/C=C/C(=O)N2CCCC(C(=O)c3ccc(C(F)(F)F)cc3)C2)cn1 (centres undefined)	24.9%
Cc1ccc(Oc2nc(-c3ccccn3)nc3ccccc23)cc1	44.9% (active)
CCc1ccc(C2C(C#N)=C(N)N(N(C)C)C3=C2C(=O)CCC3)s1 (centres undefined)	16.4%
COCCN(CCOC)c1nc(N)c2c(N)nc3c(c2c1C#N)CC(=O)N3Cc1ccc(Cl)cc1	28.9%
Cc1cc(C(=O)OCC(=O)Nc2ccc(F)c(F)c2)c(C)o1	-15.7%
CCOC(=O)c1[nH]cnc1C(=O)Nc1ccccc1C	11.6%
COc1ccccc1N1CC(C(=O)Nc2ccc(S(=O)(=O)N3CCOCC3)cc2)CC1=O (centres undefined)	4.85%
CC(Cc1cccs1)NC(=O)c1cccc(Cl)c1 (centres undefined)	21.4%

From PubChem BioAssay AID463190 (Sanford-Burnham Center for Chemical Genomics, 2010)
